# Assay results: PubChem BioAssay AID1347428 (National Center for Advancing Translational Sciences (NCATS), 2020)
# Out of some 91,000 compounds screened, about 290 (0.32%) were called active. Entries that show only a call come without a potency. Roughly 7% stayed inconclusive and do not appear here. Calls come from the whole dose curve; as a rule, active = well fitted inhibition curve with a large enough effect; inconclusive = small, poorly fitted or top-dose-only effect; inactive = no such curve, though single readings can be large or run the other way. Only a selection was taken, and actives are over-represented in it overall.
# Target: Single-stranded DNA cytosine deaminase (Homo sapiens) (UniProt Q9GZX7)
# Test: Primary qHTS assay for inhibitors of Activation Induced Cytidine Deaminase (AID): AID signal; note: nearly all actives have a fitted effect of over 25% in size
# Details: AID deamination FRET fluorescence, UDG-coupled, 4 h; series mostly up to 115 µM
# Potency is the fitted concentration of half-maximal effect.
# Single-stranded DNA cytosine deaminase (Homo sapiens), sequence (Q9GZX7 whole entry, looked up): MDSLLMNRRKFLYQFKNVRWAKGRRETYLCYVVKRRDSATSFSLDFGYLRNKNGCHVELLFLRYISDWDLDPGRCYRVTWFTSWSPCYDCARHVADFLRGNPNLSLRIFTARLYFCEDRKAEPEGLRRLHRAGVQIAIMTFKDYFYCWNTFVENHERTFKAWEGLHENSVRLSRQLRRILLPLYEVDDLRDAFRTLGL
row,SMILES,Potency
1,Cc1ccc(CNC(=O)c2scnc2C)cn1,inactive
2,Cc1cccc(NC(=O)CSc2nnc(CNC(=O)c3cccc(C)c3)n2-c2ccccc2)c1,inactive
3,COc1cc(C2CC(=O)Nc3nc(-c4ccccc4)[nH]c(=O)c32)ccc1OCc1ccc(F)cc1 (centres undefined),inactive
4,CC(C)NC(=O)C1CCC(Cn2c(=O)c3sccc3n(Cc3ccc(F)cc3)c2=O)CC1 (centres undefined),inactive
5,CCCCOc1ccc(C(=O)N2CC(=O)Nc3ccc(Br)cc3C2c2ccc(F)cc2)cc1 (centres undefined),35.5 µM (active)
6,CC(C)NS(=O)(=O)c1ccc(C(=O)NCC(=O)O)cc1,inactive
7,CCCCNC(=O)CSc1c2c(nc3cc(Cl)ccc13)CCCC2,inactive
8,C[N+](C)(CCCCCC[N+](C)(C)CCCN1C(=O)c2cccc3cccc(c23)C1=O)CCCN1C(=O)c2cccc3cccc(c23)C1=O,4.47 µM (active)
9,Cc1ccc2[nH]c(=O)c(-c3noc(CCCC(=O)NC4CCCCC4)n3)cc2c1,inactive
10,CC(C)CCNC(=S)Nc1cccc(C(F)(F)F)c1,inactive
11,CCOC(=O)c1ccc(NC(=O)CCn2cnnn2)cc1,inactive
12,O=C(NC(c1ccccc1)c1ccccn1)c1cc[n+]([O-])cc1 (centres undefined),inactive
13,C(#CCN1CCCCC1)COC(c1ccccc1)c1ccccc1,inactive
14,Cc1nn(C)c2c(=O)n(CC(=O)NCc3ccccc3)ccc12,inactive
15,N#Cc1cccc(NC(=S)NCCc2ccccc2)c1,inactive
16,CCc1nc2ccccc2c(NC(=O)CN(CC)CC)c1C,inactive
17,CCOc1ccc(C(=O)CCC(=O)OCC(=O)c2ccc3c(c2)OCCO3)cc1,inactive
18,Cc1cc(NC(=O)c2ccc(F)cc2F)n(CCC#N)n1,inactive
19,O=C(NC1CC1)c1cc(-c2ccc(Cl)cc2)nc2ccccc12,inactive
20,Cc1ccc(CC(=O)NC2(C)CCCc3ccccc32)cc1 (centres undefined),inactive
21,O=C(CSc1ccc2c(c1)OCCO2)Nc1ccc2c(c1)OCCO2,inactive
22,CCCCCCCCc1cnc(-c2ccc(O)cc2)nc1,inactive

row,SMILES,Potency
1,COc1ccc(CNC(=O)/C=C/c2ccc(C)cc2)cc1,inactive
2,O=C(O)C1CCN(C(=O)Cn2ccc3c(Br)cccc32)CC1,inactive
3,COc1ccc(-c2csc(N)c2C#N)cc1,inactive
4,Cc1c(Cl)cccc1NC(=O)C1CCCN(c2ncnc3onc(C)c23)C1 (centres undefined),inactive
5,COc1ccccc1-c1cc(=O)c2cc(C)ccc2o1,inactive
6,Cc1ccc(NC(=O)Cn2c(=O)c3c(ncn3CC(C)C)n(CC(C)C)c2=O)cc1F,inactive
7,CCN(C)Cc1cccc(CNC(=O)NC2CC2)c1,inactive
8,Cc1ccc(NC(=O)CCc2nc3cc(Cl)ccc3n(CC(C)C)c2=O)cc1,inactive
9,CCCCNc1oc(/C=C/c2ccc(OCC)cc2)nc1C#N,inactive
10,Cc1nnc(SCC(=O)NCc2ccccc2Cl)c2nn(-c3ccccc3)c(C)c12,inactive
11,Cc1ccc2c(c1)-c1cccc3cccc(c13)C2=O,inactive
12,COc1ccc(OC)c(CNC(=O)c2scnc2C)c1,inactive
13,COC(=O)c1cc(S(=O)(=O)Nc2ccc(C)c(F)c2)c[nH]1,inactive
14,CN(Cc1cccc(C(F)(F)F)c1)C1CCN(C(=O)c2cncc(Br)c2)CC1,inactive
15,Cc1cc(C(C)(C)C)cc(C)c1CS(=O)Cc1ccc(F)cc1 (centres undefined),inactive
16,c1ccc2cc(OCCSc3ccc4ccccc4n3)ccc2c1,inactive
17,Cc1sc(NC(=O)Cc2ccccc2)c(C#N)c1C,inactive
18,CC(=O)Oc1c(Cl)cc(Cl)cc1Sc1cc(Cl)cc(Cl)c1OC(C)=O,inactive
19,Cc1cc(C(=O)OCc2cccc(C#N)c2)c(C)o1,inactive
20,CCCCNC(=O)Nc1ccccc1CC(N)=O,inactive
21,NC(=O)NNC(=S)Nc1ccc(SC(F)F)cc1,inactive
22,COc1cc(/C=C2/NC(=O)NC2=O)cc(I)c1OCC(=O)O,inactive

row,SMILES,Potency
1,Cc1ccc(OCCSc2nnc(COc3ccccc3Cl)n2C)cc1,inactive
2,CCn1c(SCC(=O)N2CCc3ccccc32)nnc1C(C)NC(=O)c1ccccc1F (centres undefined),inactive
3,COc1cc(F)ccc1NC(=O)Cc1nn(C)c(=O)c2ccccc12,inactive
4,N#Cc1ccc(COC(=O)CCC(=O)c2ccccc2)cc1,inactive
5,CCC(=O)c1ccc(C2CCCCC2)cc1,inactive
6,C=CCNCc1ccc(CC)cc1,inactive
7,COC(=O)C(C)(NC(=O)CCC(=O)c1ccccc1)c1ccccc1 (centres undefined),inactive
8,COc1ccc(-c2nnc(SCCOc3ccc(Cl)cc3Cl)n2C(C)C)cc1,inactive
9,Cc1cc(C(=O)O)c(C)n1CC(F)(F)F,inactive
10,O=Cc1cccc(Br)c1O,inactive
11,CCc1ccc(-c2csc(/C(C#N)=C\Nc3ccccc3C)n2)cc1,inactive
12,COc1ccccc1Nc1c2c(nc3ccc(NC(=O)/C=C/c4cc(OC)c(OC)c(OC)c4)cc13)CCCC2,44.7 µM (active)
13,Nc1nnnn1Cc1nnc(SCc2ccc(F)cc2)n1-c1ccccc1,inactive
14,Cc1nn(-c2ncnc3nc[nH]c23)c2c1C(c1cccc(F)c1)CC(=O)N2 (centres undefined),inactive
15,O=C(NC/C(=N/NC(=O)c1cccnc1)c1ccccc1)c1ccccc1,inactive
16,O=C1c2ccccc2C(=Cc2ccc(Cl)cc2)c2ccccc21,inactive
17,O=C(Nc1c(N2CCCC2)c2ccccc2oc1=O)c1ccc(Br)o1,inactive
18,Cc1c(Cl)cccc1NC(=O)C1CCCN(C(=O)c2cnn(-c3ccccc3)c2-n2cccc2)C1 (centres undefined),22.4 µM (active)
19,CCNCc1ccccc1C(F)(F)F,inactive
20,Cc1ccc(S(=O)(=O)NC(C)c2cccs2)cc1 (centres undefined),inactive
21,N#Cc1c(SCC(=O)N2CCCC2)nc(N2CCOCC2)c2c1CCCC2,inactive
22,Cc1ccc(C)c(C(C)NC(=S)NCc2ccc(Cl)cc2)c1 (centres undefined),inactive

row,SMILES,Potency
1,O=C(/C=C/c1cccs1)N1CC=C(c2ccccc2)CC1,inactive
2,Cc1c(F)cccc1NC(=O)C12CC3CC(CC(C3)C1)C2,inactive
3,Cc1cc(O)c2c(C)c(CC(=O)Nc3nc4ccccc4[nH]3)c(=O)oc2c1,inactive
4,COc1cccc(N=C2NN=C(c3ccc4c(c3)CC(C)N4S(C)(=O)=O)CS2)c1 (centres undefined),inactive
5,CC(C)c1ccc(NC(=O)CSc2nc3ncc(Cl)cc3[nH]2)cc1,inactive
6,COc1cc(CN(C(=S)NCC(=O)NCc2ccccc2Cl)C2CCCC2)cc(OC)c1OC,inactive
7,COc1ccc(CC(=O)N2CC(=O)Nc3ccc(Br)cc3C2c2ccc(F)cc2)cc1OC (centres undefined),inactive
8,CN(Cc1c(F)cccc1Cl)C(=O)c1ccc(NS(C)(=O)=O)cc1,inactive
9,O=C(N/N=C/c1ccccc1OCCOc1ccc([N+](=O)[O-])cc1)Nc1ccccc1,inactive
10,C=CCn1c(NCCCOCC)nc2c1c(=O)[nH]c(=O)n2C,inactive
11,Cc1nc2nc(SCC(=O)c3ccccc3)[nH]c2cc1Br,inactive
12,O=C(NC(CCCc1ccccc1)c1ccccc1)c1ccc[n+]([O-])c1 (centres undefined),inactive
13,COc1ccc(NC(=O)Cc2ccc3c(c2)OCCO3)cn1,inactive
14,CCCNC(=O)C1CCC(Cn2c(=O)c3sccc3n(Cc3ccccc3F)c2=O)CC1 (centres undefined),inactive
15,O=C(Nc1ccc2nc(N3CCCC3)sc2c1)c1ccc(F)cc1,inactive
16,COCCNc1nc(-c2ccccc2)c2cc(Br)ccc2n1,inactive
17,CC(C)c1ccc2c(c1)c(SC(C)(C)C)c(CC(C)(C)C(=O)O)n2Cc1ccc(Cl)cc1,79.4 µM (active)
18,Cc1cc2nc(CSc3nc4ccc(NC(=O)CCC5CCCC5)cc4s3)cc(=O)n2o1,inactive
19,CCn1nnc(NC(=O)c2cc3ccccc3cc2OC)n1,inactive
20,COc1ccccc1CN1CCC(CNC(=O)c2cnn(-c3cccc(Cl)c3)c2C2CCN(C(=O)OC(C)(C)C)CC2)CC1,44.7 µM (active)
21,COc1cc(C(=O)Oc2ccc(C(C)=O)cc2)ccc1C,inactive
22,Cc1cccc(CC(=O)N2CC(=O)Nc3ccc(F)cc3C2c2ccccc2)c1 (centres undefined),inactive

row,SMILES,Potency
1,Cc1ccc(-n2c(=O)c3sccc3n(CC(=O)N3CCCCC3C)c2=O)cc1C (centres undefined),inactive
2,Cc1ccn2c(F)c(C(F)(F)F)nc2c1,inactive
3,Cc1cc(-c2noc(COc3ccc(I)cc3)n2)c2ccccc2n1,inactive
4,CCN(C(=O)C1CCN(c2nc3ccccc3o2)CC1)c1ccc(F)c(F)c1,inactive
5,O=C(O)c1ccc(I)c(Br)c1,inactive
6,O=C(NCCc1ccccc1)c1[nH]c2ccccc2c1Cl,inactive
7,COc1cc(C(=O)Nc2ccc(C(=O)O)cc2)c2ccccc2n1,inactive
8,O=C(c1ccc(Cl)cc1Cl)N(C1CCCCC1)C1CCCCC1,inactive
9,O=C(c1cnn(-c2ccc(F)cc2)c1-n1cccc1)N1CCN(c2ccc(F)cc2)CC1,inactive
10,CC(=O)c1c(C)[nH]c(C(=O)C(C)SCc2ccc(Cl)cc2)c1C (centres undefined),inactive
11,CC(=O)N1CCC(NC(=O)c2cc(C)nc3cc(F)ccc23)CC1,inactive
12,Cc1cc(-c2ccccc2)c(-c2nc3ccccc3s2)[nH]1,inactive
13,Cc1ccccc1/C=C1\CCc2ccccc2C1=O,inactive
14,COc1cccc(CN(C)S(=O)(=O)c2cnn(C)c2)c1OC,inactive
15,O=S1(=O)C=CC(N(Cc2ccccc2)Cc2ccccc2F)C1 (centres undefined),inactive
16,Cc1nc2nc(SCC(=O)N(Cc3ccccc3)C(C)C)nn2c(C)c1Cc1ccccc1Cl,22.4 µM (active)
17,Cc1cc(NC(=O)C(C)Sc2nc(NC3CC3)c3ccccc3n2)no1 (centres undefined),inactive
18,C(=C\c1ccccc1)/CNC1CC1,inactive
19,COc1cc(OC)cc(-c2nc3nc(C)c(CCC(=O)Nc4ccccc4)c(C)n3n2)c1,inactive
20,CCn1c(CNC(=O)C23CC4CC(CC(C4)C2)C3)nnc1SCC(=O)Nc1ccc(OC)cc1,inactive
21,O=C(CCC1CCCC1)NCc1ccncc1,inactive
